# Screen size: about 5,500 compounds; about 2,000 (36%) were called active. Not shown: some 18% with an inconclusive outcome. Some of the results follow. Values without a mark were called inactive. Cut-off read from the data, not from the text of the source: active = normalized growth mostly below about 0.91 (no sharp cut-off); inconclusive = no clear call, values can overlap the other calls; inactive = mostly above about 0.92.
# Assay: chemical genetic growth profiling, strain panel (AID 1159580);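 note: tested at 20 µM; growth read once vehicle control cultures reached saturation at 30 °C; 1 = growth at the plate median or of vehicle wells; lower values mean less growth of the strain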
# Conditions: growth OD
structure (smiles),measurement,setting,value
COc1cc2c(cc1OC)[C@@H]1C(=O)c3ccc4c(c3O[C@@H]1CO2)CC(C(C)C)O4 (stereo partly drawn),normalized growth,"S. cerevisiae deletion strains, locus YKL009W, strain mrt4, active compounds read low",1.01
same,normalized growth,"S. cerevisiae deletion strains, locus YKL068W, active compounds read low",0.999
same,normalized growth,"S. cerevisiae deletion strains, locus YKL085W, strain MDH1 (second series), active compounds read low",0.999
same,normalized growth,"S. cerevisiae deletion strains, locus YKL085W, strain MDH1, active compounds read low",0.999
same,normalized growth,"S. cerevisiae deletion strains, locus YKL160W, strain elf1, active compounds read low",0.978
same,normalized growth,"S. cerevisiae deletion strains, locus YKL190W, strain CNB1, active compounds read low",0.998
same,normalized growth,"S. cerevisiae deletion strains, locus YKR001C, strain vps1, active compounds read low",0.849 (active)
same,normalized growth,"S. cerevisiae deletion strains, locus YKR026C, strain gcn3, active compounds read low",0.991
same,normalized growth,"S. cerevisiae deletion strains, locus YKR091W, strain srl3, active compounds read low",0.997
same,normalized growth,"S. cerevisiae deletion strains, locus YLL001W, strain dnm1, active compounds read low",0.943
same,normalized growth,"S. cerevisiae deletion strains, locus YLL026W, active compounds read low",0.98
same,normalized growth,"S. cerevisiae deletion strains, locus YLL041C, strain sdh2, active compounds read low",1
same,normalized growth,"S. cerevisiae deletion strains, locus YLR027C, strain aat2, active compounds read low",0.935
same,normalized growth,"S. cerevisiae deletion strains, locus YLR039C, strain RIC1, active compounds read low",0.849
same,normalized growth,"S. cerevisiae deletion strains, locus YLR058C, strain SHM2, active compounds read low",0.987
same,normalized growth,"S. cerevisiae deletion strains, locus YLR102C, strain apc9, active compounds read low",1.01
same,normalized growth,"S. cerevisiae deletion strains, locus YLR113W, strain HOG1, active compounds read low",1.02
same,normalized growth,"S. cerevisiae deletion strains, locus YLR221C, strain rsa3, active compounds read low",0.966
same,normalized growth,"S. cerevisiae deletion strains, locus YLR258W, strain gsy2, active compounds read low",0.985
same,normalized growth,"S. cerevisiae deletion strains, locus YLR262C, strain YPT6 (second series), active compounds read low",0.897
same,normalized growth,"S. cerevisiae deletion strains, locus YLR262C, strain YPT6, active compounds read low",0.822
same,normalized growth,"S. cerevisiae deletion strains, locus YLR268W, strain sec22, active compounds read low",0.976
same,normalized growth,"S. cerevisiae deletion strains, locus YLR320W, strain mms22, active compounds read low",0.923
same,normalized growth,"S. cerevisiae deletion strains, locus YLR330W, strain CHS5, active compounds read low",1
same,normalized growth,"S. cerevisiae deletion strains, locus YLR342W, strain FKS1 (second series), active compounds read low",0.999
same,normalized growth,"S. cerevisiae deletion strains, locus YLR342W, strain FKS1, active compounds read low",0.975
same,normalized growth,"S. cerevisiae deletion strains, locus YLR357W, strain rsc2, active compounds read low",0.958
same,normalized growth,"S. cerevisiae deletion strains, locus YLR370C, strain arc18, active compounds read low",0.984
same,normalized growth,"S. cerevisiae deletion strains, locus YLR371W, strain rom2, active compounds read low",1
same,normalized growth,"S. cerevisiae deletion strains, locus YLR384C, strain iki3, active compounds read low",0.981
same,normalized growth,"S. cerevisiae deletion strains, locus YLR418C, strain cdc73, active compounds read low",0.921
same,normalized growth,"S. cerevisiae deletion strains, locus YML016C, strain PPZ1, active compounds read low",1
same,normalized growth,"S. cerevisiae deletion strains, locus YML032C, strain rad52, active compounds read low",1
same,normalized growth,"S. cerevisiae deletion strains, locus YML120C, strain ndi1, active compounds read low",0.986
same,normalized growth,"S. cerevisiae deletion strains, locus YML124C, strain tub3, active compounds read low",0.999
same,normalized growth,"S. cerevisiae deletion strains, locus YMR058W, strain fet3, active compounds read low",0.983
same,normalized growth,"S. cerevisiae deletion strains, locus YMR078C, strain ctf18, active compounds read low",0.996
same,normalized growth,"S. cerevisiae deletion strains, locus YMR125W, strain sto1, active compounds read low",0.99
same,normalized growth,"S. cerevisiae deletion strains, locus YMR129W, active compounds read low",0.979
same,normalized growth,"S. cerevisiae deletion strains, locus YMR205C, strain PFK2, active compounds read low",0.924
same,normalized growth,"S. cerevisiae deletion strains, locus YMR223W, strain ubp8, active compounds read low",1
same,normalized growth,"S. cerevisiae deletion strains, locus YMR231W, strain pep5, active compounds read low",0.992
same,normalized growth,"S. cerevisiae deletion strains, locus YMR263W, strain SAP30, active compounds read low",1
same,normalized growth,"S. cerevisiae deletion strains, locus YMR307W, strain GAS1, active compounds read low",0.872
same,normalized growth,"S. cerevisiae deletion strains, locus YNL067W, strain RPL9B, active compounds read low",0.993
same,normalized growth,"S. cerevisiae deletion strains, locus YNL071W, strain lat1, active compounds read low",0.93
same,normalized growth,"S. cerevisiae deletion strains, locus YNL183C, strain NPR1, active compounds read low",0.983
same,normalized growth,"S. cerevisiae deletion strains, locus YNL209W, strain ssb2, active compounds read low",0.995
same,normalized growth,"S. cerevisiae deletion strains, locus YNL233W, strain BNI4, active compounds read low",0.986
same,normalized growth,"S. cerevisiae deletion strains, locus YNL248C, strain rpa49, active compounds read low",0.98
same,normalized growth,"S. cerevisiae deletion strains, locus YNL250W, strain rad50, active compounds read low",1
same,normalized growth,"S. cerevisiae deletion strains, locus YNL271C, strain bni1, active compounds read low",1.02
same,normalized growth,"S. cerevisiae deletion strains, locus YNL298W, strain CLA4, active compounds read low",1.01
same,normalized growth,"S. cerevisiae deletion strains, locus YNL307C, strain MCK1, active compounds read low",0.986
same,normalized growth,"S. cerevisiae deletion strains, locus YNL322C, strain KRE1 (second series), active compounds read low",0.985
same,normalized growth,"S. cerevisiae deletion strains, locus YNR049C, strain mso1, active compounds read low",0.997
same,normalized growth,"S. cerevisiae deletion strains, locus YNR052C, strain pop2, active compounds read low",1.01
same,normalized growth,"S. cerevisiae deletion strains, locus YOL006C, strain TOP1, active compounds read low",0.897
same,normalized growth,"S. cerevisiae deletion strains, locus YOL012C, strain htz1",1.16
same,normalized growth,"S. cerevisiae deletion strains, locus YOL147C, strain pex11, active compounds read low",0.999
same,normalized growth,"S. cerevisiae deletion strains, locus YOR001W, strain rrp6, active compounds read low",0.966
same,normalized growth,"S. cerevisiae deletion strains, locus YOR061W, strain CKA2, active compounds read low",0.998
same,normalized growth,"S. cerevisiae deletion strains, locus YOR069W, strain VPS5, active compounds read low",1.01
same,normalized growth,"S. cerevisiae deletion strains, locus YOR070C, strain gyp1, active compounds read low",0.961
same,normalized growth,"S. cerevisiae deletion strains, locus YOR080W, strain dia2, active compounds read low",0.974
same,normalized growth,"S. cerevisiae deletion strains, locus YOR083W, strain WHI5, active compounds read low",0.98
same,normalized growth,"S. cerevisiae deletion strains, locus YOR106W, strain vam3, active compounds read low",1.02
same,normalized growth,"S. cerevisiae deletion strains, locus YOR136W, strain idh2, active compounds read low",1
same,normalized growth,"S. cerevisiae deletion strains, locus YOR144C, strain elg1, active compounds read low",0.992
same,normalized growth,"S. cerevisiae deletion strains, locus YOR184W, strain ser1, active compounds read low",0.925
same,normalized growth,"S. cerevisiae deletion strains, locus YOR231W, strain MKK1, active compounds read low",1.05
same,normalized growth,"S. cerevisiae deletion strains, locus YOR265W, strain rbl2, active compounds read low",0.989
same,normalized growth,"S. cerevisiae deletion strains, locus YOR270C, strain vph1, active compounds read low",0.939
same,normalized growth,"S. cerevisiae deletion strains, locus YOR290C, strain snf2, active compounds read low",0.989
same,normalized growth,"S. cerevisiae deletion strains, locus YOR316C, strain cot1, active compounds read low",0.999
same,normalized growth,"S. cerevisiae deletion strains, locus YPL051W, strain arl3, active compounds read low",0.941
same,normalized growth,"S. cerevisiae deletion strains, locus YPL055C, strain LGE1, active compounds read low",0.929
same,normalized growth,"S. cerevisiae deletion strains, locus YPL078C, strain atp4, active compounds read low",0.982
same,normalized growth,"S. cerevisiae deletion strains, locus YPL106C, strain sse1, active compounds read low",1
same,normalized growth,"S. cerevisiae deletion strains, locus YPL240C, strain hsp82, active compounds read low",1.01
same,normalized growth,"S. cerevisiae deletion strains, locus YPL241C, strain CIN2, active compounds read low",1
same,normalized growth,"S. cerevisiae deletion strains, locus YPL256C, strain CLN2, active compounds read low",1.05
same,normalized growth,"S. cerevisiae deletion strains, locus YPR119W, strain clb2, active compounds read low",1
same,normalized growth,"S. cerevisiae deletion strains, locus YPR141C, strain kar3, active compounds read low",1
same,normalized growth,"S. cerevisiae deletion strains, locus YPR163C, strain tif3, active compounds read low",1.01
same,normalized growth,"S. cerevisiae deletion strains, locus YPR167C, strain met16, active compounds read low",1
same,normalized growth,"S. cerevisiae deletion strains, strain wtn01, active compounds read low",1.01
same,normalized growth,"S. cerevisiae strains, strain wild type, active compounds read low",0.987
